# Measurements reported in PubChem BioAssay (EPA / NIEHS).
# Calls of active or inactive are those of the source. How the source made its calls: active means hit-call score of the fitted dose curve at least 0.9, where 1 is the maximum; inactive means score below 0.9.
# Experiment: ATG_TAL_CIS: Attagene CIS-FACTORIAL HepG2 Assay for human TAL Basal Promoter (AID 2282966)
# Conditions: HepG2 Attagene cis-factorial TAL promoter reporter; actives raise or lower the signal
# Protocol: ATG_CIS is a cell-based, multiplexed-readout assay that uses HepG2, a human liver cell line, with measurements taken at 24 hours after chemical dosing in a 24-well plate.ATG_TAL_CIS is one of 52 assay component(s) measured or calculated from the ATG_CIS assay. It is designed to make measurements of mRNA induction, a form of inducible reporter, as detected with fluorescence intensity signals by Reverse transcription polymerase chain reaction (RT-PCR) and Capillary electrophoresis technology.Data from the assay component ATG_TAL_CIS was analyzed into 1 assay endpoint. This assay endpoint, ATG_TAL_CIS, was analyzed with bidirectional fitting relative to DMSO as the negative control and baseline of activity. Using a type of inducible reporter, measures of mRNA for gain or loss-of-signal activity can be used to understand the background control at the transcription factor-level as they relate to the gene . Furthermore, this assay endpoint can be referred to as a secondary readout, because this assay has produced multiple assay endpoints where this one serves a background control function. To generalize the intended target to other relatable targets, this assay endpoint is annotated to the background measurement intended target family, where the subfamily is internal marker.
# Human liver HepG2 cells are transiently transfected with multiple reporter transcription units (MRTUs) in 6-well plates using FuGene 6 reagent (Roche; 3 ml FuGene/1 mg DNA). The MRTU constructs are regulated by a cis-regulating element (promoter). […] A major difference between the CIS and TRANS system is that in CIS activities of endogenous TFs are measured, whereas the TRANS assay evaluates changes in activities of exogenous, chimeric NR-Gal4 proteins. […] At the end of 24 hour incubation, total RNA was isolated using TriZol reagent (Invitrogen). The isolated RNA is then reverse-transcribed using oligo(dT) primer and Mo-MLV reverse transcriptase (Invitrogen) with DNAse I (Ambion) treatment for 30 min. The one-tenth of the produced cDNA was amplified by PCR using Taq DNA polymerase (Invitrogen) and two reporter sequence-specific primers. The PCR products were fluorescently labeled by primer extension with 6-arboxyfluorescein (6-FAM) 5'-labeled reporter sequence-specific primer (2 min at 95 C, 20 s at 68 C and 10 min at 72 C) and these products were digested with 5U of HpaI (New England Biolabs) for 2h at 37 C. The fragments were purified using Qiaquick PCR columns (Qiagen), analyzed on an ABI 3130xL genetic analyzer (Applied Biosystems) with peak positions identified by using a set of X-rhodamine (ROX)-labeled MapMarker1000 molecular weight standards (BioVentures). The raw capillary electrophoresis data was processed using Attagraph software (Attagene).
Compound,outcome,AC50
BrC1CCC(Br)C(Br)CCC(Br)C(Br)CCC1Br (stereo not given),inactive,
C=CC[N+](C)(C)CC=C,inactive,
CC1(CO)CN(c2ccccc2)NC1=O (stereo not given),inactive,
Nc1nc2ccc([N+](=O)[O-])cc2s1,inactive,
C=CC(C)(CCC=C(C)C)OC=O (stereo not given),inactive,
CCCCCNCCCCC,inactive,
CC(C)(C)c1n[nH]c(=S)n(N)c1=O,inactive,
CC(=O)C(=O)O,inactive,
C=C(C)C(=O)OCc1ccccc1,inactive,
COC(=O)C1=C(C)NC(C)=C(C(=O)OCCN(C)Cc2ccccc2)C1c1cccc([N+](=O)[O-])c1 (stereo not given),inactive,
CCC(=O)OCCC(C)CCC=C(C)C (stereo not given),inactive,
CC(C)OP(=O)(CP(=O)(OC(C)C)OC(C)C)OC(C)C,inactive,
C=COCCOCCOCCOC=C,inactive,
CCc1ccc(C=O)cc1,inactive,
O=C(COc1ccc(Cl)cc1)N1CCN(Cc2ccc3c(c2)OCO3)CC1,inactive,
Nc1ccc(S(=O)(=O)O)c(N)c1,inactive,
ClCCCl,inactive,
CC(C)=CCCC(C)=CCCC(C)=CCO,inactive,
CCOc1ccccc1OCC,inactive,
CCCCN,inactive,

Compound,outcome,AC50
O=Cc1ccc(F)cc1,inactive,
CCCCCCCCCCCCCCCC(=O)OC[C@H](O)[C@H]1OC(=O)C(O)=C1O,,100 µM (active)
CO[Si](C)(OC)c1ccccc1,inactive,
CCC/C=C/C=O,inactive,
CC1CCC2CC1C2(C)C (stereo not given),inactive,
CSc1nc(NC2CC2)nc(NC(C)(C)C)n1,inactive,
COC(=O)Cc1cccc2ccccc12,inactive,
C[C@]12CC[C@H]3[C@@H](CCC4=CC(=O)CC[C@@]43C)[C@@H]1CC[C@@H]2C(=O)CO,inactive,
OC1C(O)C(O)C(O)C(O)C1O (stereo not given),inactive,
C=CC(C)(O)CCC=C(C)CCC=C(C)C (stereo not given),,166 µM (active)
O=C(O)C[C@H](O)C[C@H](O)/C=C/c1c(C2CC2)nc2ccccc2c1-c1ccc(F)cc1,inactive,
OCC(CO)(CO)COCC(CO)(CO)CO,inactive,
O=C(O)c1cccc([N+](=O)[O-])c1,inactive,
CO[Si](CCCn1c(=O)n(CCC[Si](OC)(OC)OC)c(=O)n(CCC[Si](OC)(OC)OC)c1=O)(OC)OC,inactive,
CCCCCCCCCCCCSC,inactive,
C=CC(C)(C)O,inactive,
CC(C)C[C@H]1C(=O)N2CCC[C@H]2[C@]2(O)O[C@](NC(=O)[C@@H]3C=C4c5cccc6[nH]c(Br)c(c56)C[C@H]4N(C)C3)(C(C)C)C(=O)N12,,2.19 µM (active)
CN1[C@@H]2CC(OC(=O)[C@H](CO)c3ccccc3)C[C@H]1[C@@H]1O[C@@H]12 (stereo not given in full),inactive,
CN(C)CCCN,inactive,
CC(CC(C)(C)C)CC(C)(C)CC(C)(C)C (stereo not given),inactive,
